Test results: PubChem BioAssay (NCATS)
Records with an inconclusive call do not appear. Activity calls are given as the source filed them. Unless noted, calls come from the whole dose curve; as a rule, active = well fitted curve in the direction sought with a large enough effect; inconclusive = small, poorly fitted or top-dose-only effect, or another doubt; inactive = no such curve, though single readings can be large; an effect the other way counts as inactive or inconclusive.

Experiments:
[1] = AP1 Signaling Pathway (AID 357; active = well fitted curve in either direction with a large enough effect, not every such curve was filed as active;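 note: ME-180 reporter cells stimulated with EGF at its EC50 level; % is set by controls: 0 for no effect and ±100 for the full control effect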); conditions: ME-180 AP-1-bla reporter, EGF-induced, beta-lactamase ratio, 5 h; at 17.2 µM (top of the series) unless noted
How it was run: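 Beta-lactamase reporter under AP-1 response element, ME-180 background. Stimulus: EC50 EGF. Compound exposure 5 h, 37 °C. Detection: CCF4, 2.5 h RT, 460/530 nm. Values: AC50 from titration.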

[2] = target: Glucocorticoid receptor (Homo sapiens) (UniProt P04150); experiment: GR-GFP Redistribution (AID 450;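 active = compounds whose dose series gives a full or clear partial fitted curve of increased nuclear translocation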; note: potency is the fitted concentration of half-maximal effect)
[3] = target: Cytochrome P450 1A2 (Homo sapiens) (UniProt P05177); experiment: p450-cyp1a2 (AID 410; calls by dose curve; note: potency is the fitted concentration of half-maximal effect;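 for activity change, negative = inhibition: -100% = full effect of reference inhibitor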)
How it was run: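 20nM CYP1A2, 100uM Luciferin-ME (=Km), 100mM KPO4; cpd 10 min RT; +NADPH regen, 60 min RT; stop/detect 20 min; luminescence. Normalized to furafylline 57 uM = full inhibition.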

[4] = Stat Signaling Pathway (AID 446; active = well fitted curve in either direction with a large enough effect, not every such curve was filed as active;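 note: ME-180 cervical cancer cells given 40 pM IL-6 alongside compound; SIE-controlled beta-lactamase reporter measured as 460/530 nm FRET emission ratio; % is set by controls: 0 for no effect and ±100 for the full control effect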); conditions: ME-180 (cervical carcinoma) SIE beta-lactamase reporter, IL-6 stimulated, 5 h; at 17.2 µM (top of the series) unless noted
How it was run: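 Overnight-plated ME-180 cells bearing a STAT Inducible Element beta-lactamase reporter; 5 h co-exposure to compound and 40 pM IL-6; values normalized to 300 pM IL-6 and 125 nM JAK inhibitor controls.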

[5] = target: Glucocorticoid receptor (Homo sapiens) (UniProt P04150); experiment: GR-EFC Redistribution (AID 451; calls by dose curve; note: potency is the fitted concentration of half-maximal effect); conditions: CHO-K1 GR-EFC translocation, beta-gal luminescence, 2 h
How it was run: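 CHO-K1 cells stably expressing nuclear-localized β-gal enzyme acceptor and GR fused C-terminally to the enzyme donor fragment; ligand-driven nuclear translocation restores β-gal by complementation. Compounds titrated up to 46 uM final, 2 h at 37 °C; luminescence read.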

[6] = target: Mitogen-activated protein kinase 10 (Mus musculus) (UniProt Q61831); experiment: JNK3 AlphaScreen Assay (AID 530; active = well fitted curve in either direction with a large enough effect, not every such curve was filed as active;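 note: kinase came from lysate of stimulated human HepG2 cells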; note: potency is the fitted concentration of half-maximal effect;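 for activity change, negative = inhibition: signal reports phosphorylation of biotinylated GST-cJun 1-79 at Ser73 with 10 µM ATP; % is set by controls: 0 for no effect and ±100 for the full control effect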)
How it was run: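 Biotinylated GST-cJun(1-79) served as substrate for JNK3 in HepG2 lysates stimulated with IL-1beta and TNF-alpha. ATP was 10 uM final, pH 7.6. Ser73 phosphorylation was quantified by AlphaScreen (680 nm excitation).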

[7] = target: Guanine nucleotide-binding protein G(i) subunit alpha-1 (Homo sapiens) (UniProt P63096); experiment: qHTS Assay for Inhibitors of RGS12 GoLoco Motif Activity (Green Fluorophore) (AID 879);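 note: 0% = labeled peptide with Gαi1 and full inhibition = labeled peptide alone without protein; negative values mean loss of peptide binding seen as reduced polarization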
How it was run: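 A drop in FITC polarization marked displacement of the FITC-tagged RGS12 GoLoco peptide (10 nM) from Gαi1 (50 nM). Compounds were incubated 10 min at room temperature in Tris pH 7.5 buffer containing 150 mM NaCl, 0.1 mM GDP and 0.05% NP40; unlabeled peptide titration served as control.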

[8] = target: Cytochrome P450 2C19 (Homo sapiens) (UniProt P33261); experiment: qHTS Assay for Inhibitors and Substrates of Cytochrome P450 2C19 (AID 899); note: nearly all actives have a fitted effect of over 60% in size; note: potency is the fitted concentration of half-maximal effect
How it was run: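 Human CYP2C19 (5nM) with Luciferin-H EGE at 10uM (its KM) in 50mM KPO4 was preincubated with compound for 10 min at 37C. NADPH regeneration started a 60 min 37C reaction. Luciferin was read by luminescence, normalized to 57uM ketoconazole.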

[9] = qHTS Assay for Identification of Small Molecule Agonists for Thrombopoietin (TPO) Signaling Pathway (AID 917); note: % is set by controls: 0 for no effect and ±100 for the full control effect
How it was run: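 Cell-based luciferase reporter screen. Mouse Ba/F3 line stably expressing human TPO receptor; IL-3 removed overnight before plating. Co-treatment with compound and EC50 TPO (26 pM), 24 hrs at 37 C, then luminescence.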

[10] = target: Muscarinic acetylcholine receptor M1 (Rattus norvegicus) (UniProt P08482); experiment: qHTS Assay for Antagonists of Acetylcholine Muscarinic M1 Receptor: Kinetic Measurement of Intracellular Calcium Response (AID 943);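 note: Fluo-4 calcium signal as peak divided by basal fluorescence over 4 min; nearly all actives have a fitted effect of over 75% in size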
How it was run: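 Read-out: peak over basal Fluo-4 fluorescence, kinetic at 1 Hz for 4 min after EC80 carbachol (100 nM final). Rat M1-CHO cells, dye loaded 1 h at 37C, compound added 10 min before agonist.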

[11] = target: Pyruvate kinase (Leishmania mexicana) (UniProt Q27686); experiment: qHTS Validation Assay for Inhibitors of Leishmania Mexicana Pyruvate Kinase (AID 945);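 note: 0% = DMSO only neutral control wells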
How it was run: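 LmPYK E451W 0.2 nM; 0.5 mM PEP, 0.1 mM ADP, 7 mM MgCl2, 50 mM KCl, imidazole pH 7.2, 0.01% Tween 20, 0.05% BSA; 1 h RT; PKLight luminescence; DMSO-normalized.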

[12] = target: Pyruvate kinase PKM (Homo sapiens) (UniProt P14618); experiment: qHTS Assay for Activators of Human Muscle Pyruvate Kinase (AID 954; active = well fitted curve in the direction sought with a large enough effect, not every such curve was filed as active;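 note: 0% = uninhibited enzyme and -100% = no enzyme or full thiadiazolimine inhibition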)
How it was run: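 Screening used highly purified human pyruvate kinase M2 under submaximal activity, with PEP at its Km and ADP below Km. After an hour at room temperature, ATP was read by luciferase luminescence.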

[13] = target: Alpha-galactosidase A (Homo sapiens) (UniProt P06280); experiment: Counterscreen for Glucocerebrosidase Inhibitors: qHTS Assay for Human alpha-Galactosidase at pH 4.5 (AID 992); note: 0% is about no effect
How it was run: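 Each compound is preincubated briefly with 2 nM enzyme before substrate addition (80 uM); plates then sit 20 min at ambient temperature, are quenched with 1M NaOH/1M glycine, and read fluorometrically.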

[14] = target: alpha-glucosidase (Oryza sativa, rice) (UniProt Q653V4); experiment: Counterscreen for Glucocerebrosidase Inhibitors: qHTS Assay for Rice alpha-Glucosidase at pH 5.0 (AID 997);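 note: 0% = full activity with enzyme and -100% = basal without enzyme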
How it was run: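 Endpoint fluorogenic assay at pH 5.0: compounds (0.7 nM to 77 uM) titrated against 4 nM rice enzyme and 400 uM 4-MU-alpha-glucoside for 20 min at room temperature; NaOH/glycine stop, read ex 365/em 440 nm, Hill-fitted AC50.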

[15] = target: 3',5'-cyclic-AMP phosphodiesterase 4B (Homo sapiens) (UniProt Q07343); experiment: qHTS Assay for Inhibitors of PDE-IV (AID 607; active = well fitted activation curve with a large enough effect in the main read-out, with a control signal flat, not every such curve was filed as active; note: % of control where 0% means no effect)
How it was run: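 Live HEK293 cells with a modified cyclic nucleotide-gated (CNG) channel report intracellular cAMP via membrane-potential dye fluorescence (ex 535/em 590 nm). Endogenous PDE-IV was targeted. Compounds were tested at up to 22.9 uM final; RO 20-1724 100 uM served as control.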

[16] = target: Cytochrome P450 2C9 (Homo sapiens) (UniProt P11712); experiment: qHTS Assay for Inhibitors and Substrates of Cytochrome P450 2C9 (AID 883); note: nearly all actives have a fitted effect of over 60% in size; note: potency is the fitted concentration of half-maximal effect
How it was run: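 Human CYP2C9 (10nM) hydroxylated Luciferin-H (100uM, at its KM) to luciferin in 25mM KPO4. Compound was preincubated 10 min at 37C, then NADPH regeneration started a 60 min reaction at 37C. Luminescence was read after detection reagent, normalized to 57uM sulphaphenazole.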

[17] = target: Cytochrome P450 2D6 (Homo sapiens) (UniProt P10635); experiment: qHTS Assay for Inhibitors and Substrates of Cytochrome P450 2D6 (AID 891);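 note: luciferin methyl ether substrate demethylated by CYP2D6 with NADPH regeneration; % is set by controls: 0 for no effect and ±100 for the full control effect; nearly all actives have a fitted effect of over 60% in size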
How it was run: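 Luminescent read-out of luciferin formed by 5 nM human CYP2D6 demethylating 30 uM Luciferin-ME EGE (Km level) over 60 min at room temperature after NADPH regeneration addition. Data normalized to full inhibition by 1.43 uM quinidine.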

[18] = target: Cytochrome P450 3A4 (Homo sapiens) (UniProt P08684); experiment: qHTS Assay for Inhibitors and Substrates of Cytochrome P450 3A4 (AID 884); note: potency is the fitted concentration of half-maximal effect; nearly all actives have a fitted effect of over 50% in size
How it was run: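 Luminescent readout of luciferin produced by CYP3A4 (20 nM) dealkylation of Luciferin-PPXE, 25 uM (its KM). NADPH-driven reaction ran 60 min at RT after 10 min compound preincubation; data scaled to 57 uM ketoconazole as 100% inhibition.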

[19] = target: Cytochrome P450 3A4 (Homo sapiens) (UniProt P08684); experiment: qHTS Assay for Activators of Cytochrome P450 3A4 (AID 885); note: nearly all actives have a fitted effect of over 65% in size
How it was run: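 Using 20nM recombinant human CYP3A4 in potassium phosphate (200mM), substrate Luciferin-PPXE at 25uM, luminescent luciferin detection followed a 60-min RT NADPH reaction; data scaled to 57 uM ketoconazole.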

[20] = target: DNA dC->dU-editing enzyme APOBEC-3G (Homo sapiens) (UniProt Q9HC16); experiment: qHTS for inhibitors of Vif-A3G interactions: Validation (AID 588379); note: 0% is about no effect
How it was run: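 Yellow fluorescence (Ex 488, Em 500-530) of Vif-coexpressing HeLa A3G-eYFP cells, scanned by Acumen cytometer, reports blocked A3G degradation. Cells plated at 700/well overnight at 37 deg C before compound addition, then a further overnight compound incubation at 37 deg C.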

Cytochrome P450 2D6 (Homo sapiens), sequence (P10635 whole entry, looked up): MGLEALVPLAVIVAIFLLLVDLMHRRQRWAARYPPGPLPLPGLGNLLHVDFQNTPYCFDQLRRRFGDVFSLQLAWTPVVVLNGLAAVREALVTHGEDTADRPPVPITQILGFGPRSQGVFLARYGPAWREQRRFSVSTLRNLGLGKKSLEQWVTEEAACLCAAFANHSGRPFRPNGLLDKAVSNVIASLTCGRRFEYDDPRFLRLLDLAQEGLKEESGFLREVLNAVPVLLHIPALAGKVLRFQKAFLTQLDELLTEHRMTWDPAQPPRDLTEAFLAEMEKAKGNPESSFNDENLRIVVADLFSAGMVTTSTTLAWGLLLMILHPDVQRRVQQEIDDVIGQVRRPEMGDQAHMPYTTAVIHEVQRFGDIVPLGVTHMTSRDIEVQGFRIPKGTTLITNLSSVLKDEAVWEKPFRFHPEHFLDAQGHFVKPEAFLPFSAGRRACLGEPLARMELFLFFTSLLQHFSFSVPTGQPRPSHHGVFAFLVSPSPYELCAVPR
Cytochrome P450 2C9 (Homo sapiens), sequence (P11712 whole entry, looked up): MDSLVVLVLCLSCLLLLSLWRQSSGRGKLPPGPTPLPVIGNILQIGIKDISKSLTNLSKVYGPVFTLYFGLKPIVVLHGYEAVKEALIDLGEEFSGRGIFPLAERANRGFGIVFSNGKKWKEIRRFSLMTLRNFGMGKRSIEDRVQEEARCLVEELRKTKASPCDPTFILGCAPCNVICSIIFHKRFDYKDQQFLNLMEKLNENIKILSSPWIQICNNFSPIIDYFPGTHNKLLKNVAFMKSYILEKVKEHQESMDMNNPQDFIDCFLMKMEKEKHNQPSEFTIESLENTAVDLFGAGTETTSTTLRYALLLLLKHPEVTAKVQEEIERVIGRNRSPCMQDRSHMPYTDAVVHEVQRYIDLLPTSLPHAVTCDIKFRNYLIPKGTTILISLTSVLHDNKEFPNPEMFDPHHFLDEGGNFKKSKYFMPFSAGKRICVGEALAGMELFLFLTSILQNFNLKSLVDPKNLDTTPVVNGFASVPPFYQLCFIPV
Cytochrome P450 3A4 (Homo sapiens), sequence (P08684 whole entry, looked up): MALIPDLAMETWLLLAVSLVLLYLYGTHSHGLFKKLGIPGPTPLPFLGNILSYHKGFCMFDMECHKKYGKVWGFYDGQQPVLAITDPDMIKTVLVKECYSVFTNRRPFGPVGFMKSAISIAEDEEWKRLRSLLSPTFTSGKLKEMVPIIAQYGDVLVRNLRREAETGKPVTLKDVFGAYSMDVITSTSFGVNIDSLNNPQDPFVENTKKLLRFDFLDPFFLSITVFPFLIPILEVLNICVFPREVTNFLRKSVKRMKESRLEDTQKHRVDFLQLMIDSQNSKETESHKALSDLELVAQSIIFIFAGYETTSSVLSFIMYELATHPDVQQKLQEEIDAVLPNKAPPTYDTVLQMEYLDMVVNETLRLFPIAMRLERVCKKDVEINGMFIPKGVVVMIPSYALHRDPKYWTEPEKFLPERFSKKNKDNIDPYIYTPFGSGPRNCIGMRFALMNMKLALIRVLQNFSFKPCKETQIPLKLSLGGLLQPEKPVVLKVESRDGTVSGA
Cytochrome P450 2C19 (Homo sapiens), sequence (P33261 whole entry, looked up): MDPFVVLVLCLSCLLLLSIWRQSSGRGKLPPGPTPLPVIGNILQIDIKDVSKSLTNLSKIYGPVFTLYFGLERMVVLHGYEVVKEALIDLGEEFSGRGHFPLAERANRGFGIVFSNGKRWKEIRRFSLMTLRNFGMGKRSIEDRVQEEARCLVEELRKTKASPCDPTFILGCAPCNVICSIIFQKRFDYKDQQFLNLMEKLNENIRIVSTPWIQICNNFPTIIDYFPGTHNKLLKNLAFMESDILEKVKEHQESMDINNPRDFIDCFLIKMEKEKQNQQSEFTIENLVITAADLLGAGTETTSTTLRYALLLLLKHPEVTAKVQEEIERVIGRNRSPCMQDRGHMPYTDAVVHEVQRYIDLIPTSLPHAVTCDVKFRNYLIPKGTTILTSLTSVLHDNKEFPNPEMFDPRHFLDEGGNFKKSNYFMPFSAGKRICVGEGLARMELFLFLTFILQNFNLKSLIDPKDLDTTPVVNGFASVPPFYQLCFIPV
3',5'-cyclic-AMP phosphodiesterase 4B (Homo sapiens), sequence (Q07343 whole entry, looked up): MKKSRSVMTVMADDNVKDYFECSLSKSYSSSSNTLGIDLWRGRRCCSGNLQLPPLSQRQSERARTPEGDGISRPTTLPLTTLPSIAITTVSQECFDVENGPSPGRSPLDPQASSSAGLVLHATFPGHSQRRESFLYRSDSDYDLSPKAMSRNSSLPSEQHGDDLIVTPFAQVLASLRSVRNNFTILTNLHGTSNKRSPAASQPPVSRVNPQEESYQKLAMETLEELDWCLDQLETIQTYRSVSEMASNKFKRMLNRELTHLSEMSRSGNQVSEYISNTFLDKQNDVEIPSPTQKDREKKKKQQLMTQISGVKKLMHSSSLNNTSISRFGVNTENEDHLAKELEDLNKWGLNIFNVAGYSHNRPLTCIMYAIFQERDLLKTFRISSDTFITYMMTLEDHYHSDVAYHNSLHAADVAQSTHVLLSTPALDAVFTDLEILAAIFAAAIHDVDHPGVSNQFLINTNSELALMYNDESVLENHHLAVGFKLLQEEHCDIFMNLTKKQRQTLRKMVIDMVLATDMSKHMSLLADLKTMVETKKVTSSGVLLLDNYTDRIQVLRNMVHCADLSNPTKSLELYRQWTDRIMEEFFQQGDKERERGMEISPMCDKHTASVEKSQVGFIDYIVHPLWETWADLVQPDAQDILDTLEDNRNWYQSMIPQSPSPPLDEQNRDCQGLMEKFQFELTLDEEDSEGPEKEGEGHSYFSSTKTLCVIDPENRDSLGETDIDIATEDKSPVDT
DNA dC->dU-editing enzyme APOBEC-3G (Homo sapiens), sequence (Q9HC16 whole entry, looked up): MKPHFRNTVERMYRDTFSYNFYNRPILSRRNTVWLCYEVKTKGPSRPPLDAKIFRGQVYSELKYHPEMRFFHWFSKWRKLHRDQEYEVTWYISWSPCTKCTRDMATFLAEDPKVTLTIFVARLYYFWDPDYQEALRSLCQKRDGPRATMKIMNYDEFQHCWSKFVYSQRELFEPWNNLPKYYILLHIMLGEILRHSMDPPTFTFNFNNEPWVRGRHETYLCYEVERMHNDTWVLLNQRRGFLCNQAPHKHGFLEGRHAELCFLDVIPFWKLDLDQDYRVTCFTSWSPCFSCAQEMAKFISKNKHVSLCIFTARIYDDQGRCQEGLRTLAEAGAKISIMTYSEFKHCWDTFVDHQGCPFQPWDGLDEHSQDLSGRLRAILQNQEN
Cytochrome P450 1A2 (Homo sapiens), sequence (P05177 whole entry, looked up): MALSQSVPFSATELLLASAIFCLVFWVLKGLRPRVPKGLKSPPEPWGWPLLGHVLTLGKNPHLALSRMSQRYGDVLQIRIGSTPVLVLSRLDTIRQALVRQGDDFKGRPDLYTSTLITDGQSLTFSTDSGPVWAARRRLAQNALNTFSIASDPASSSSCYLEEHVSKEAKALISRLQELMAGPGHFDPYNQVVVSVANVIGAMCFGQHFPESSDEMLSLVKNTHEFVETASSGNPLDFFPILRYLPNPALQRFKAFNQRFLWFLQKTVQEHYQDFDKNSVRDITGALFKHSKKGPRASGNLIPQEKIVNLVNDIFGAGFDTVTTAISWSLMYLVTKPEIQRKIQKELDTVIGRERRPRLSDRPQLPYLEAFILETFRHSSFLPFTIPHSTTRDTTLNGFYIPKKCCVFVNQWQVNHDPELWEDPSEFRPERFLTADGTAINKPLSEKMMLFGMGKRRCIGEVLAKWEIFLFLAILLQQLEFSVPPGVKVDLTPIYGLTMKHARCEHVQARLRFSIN
Glucocorticoid receptor (Homo sapiens), sequence (P04150 whole entry, looked up, the tested form may be a part): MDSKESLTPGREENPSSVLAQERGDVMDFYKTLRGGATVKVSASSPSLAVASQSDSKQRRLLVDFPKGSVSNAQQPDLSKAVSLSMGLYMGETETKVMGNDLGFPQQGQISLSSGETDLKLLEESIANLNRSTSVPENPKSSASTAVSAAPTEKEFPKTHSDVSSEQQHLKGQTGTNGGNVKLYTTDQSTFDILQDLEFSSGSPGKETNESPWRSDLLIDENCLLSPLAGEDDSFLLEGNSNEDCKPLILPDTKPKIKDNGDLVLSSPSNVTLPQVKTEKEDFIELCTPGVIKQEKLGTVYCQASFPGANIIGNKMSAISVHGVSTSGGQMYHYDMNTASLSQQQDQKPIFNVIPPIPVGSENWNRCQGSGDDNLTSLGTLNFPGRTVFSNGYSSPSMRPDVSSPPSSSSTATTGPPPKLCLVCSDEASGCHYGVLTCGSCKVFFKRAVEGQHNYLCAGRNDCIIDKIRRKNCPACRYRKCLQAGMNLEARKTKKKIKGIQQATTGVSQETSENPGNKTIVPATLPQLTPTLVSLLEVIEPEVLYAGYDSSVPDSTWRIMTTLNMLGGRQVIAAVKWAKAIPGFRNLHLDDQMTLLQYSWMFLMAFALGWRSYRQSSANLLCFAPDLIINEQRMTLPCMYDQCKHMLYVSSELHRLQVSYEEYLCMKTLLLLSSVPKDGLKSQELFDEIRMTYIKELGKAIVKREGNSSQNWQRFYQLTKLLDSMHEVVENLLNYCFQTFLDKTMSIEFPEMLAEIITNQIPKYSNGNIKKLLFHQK
Guanine nucleotide-binding protein G(i) subunit alpha-1 (Homo sapiens), sequence (P63096 whole entry, looked up): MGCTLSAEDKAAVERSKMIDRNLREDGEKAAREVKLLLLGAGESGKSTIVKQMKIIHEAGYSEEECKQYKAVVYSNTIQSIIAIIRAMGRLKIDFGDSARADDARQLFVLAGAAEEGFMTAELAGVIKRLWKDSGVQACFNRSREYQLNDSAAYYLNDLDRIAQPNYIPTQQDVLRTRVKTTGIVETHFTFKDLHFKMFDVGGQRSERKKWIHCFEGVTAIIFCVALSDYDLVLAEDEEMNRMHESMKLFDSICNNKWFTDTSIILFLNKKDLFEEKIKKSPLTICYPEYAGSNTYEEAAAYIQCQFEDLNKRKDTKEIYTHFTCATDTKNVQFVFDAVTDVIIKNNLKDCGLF

CCSc1nnc(NC(=O)NC(CC)(C(F)(F)F)C(F)(F)F)s1
inactive: activity change, negative = inhibition [1] -15.5% | Potency [2] > 20.6 µM

CCCCC[C@H](O)c1cccc(OCc2ccc3ccccc3n2)c1
active: Potency [3] 0.794 µM | Potency [8] 6.31 µM
inactive: activity, negative = inhibition [4] -0.505% [at 38 µM] | Potency [2] > 46 µM | Potency [5] > 46 µM | Potency [6] | outcome [7] | Potency [9] | Potency [10] | Potency [11] | outcome [12] | outcome [13] | outcome [14]

CC(=O)Oc1ccc(/C=C\C(=O)C[C@@H]2O[C@@H](Oc3cc(OC(C)=O)c4c(c3)O[C@@H](c3ccc(OC(C)=O)cc3)CC4=O)[C@H](OC(C)=O)[C@H](OC(C)=O)[C@@H]2OC(C)=O)cc1
inactive: Potency [3] | Potency [2] > 46 µM | Potency [5] > 46 µM | Potency [6] | Potency [15] | Potency [16] | Potency [17] | Potency [8]

C/C(=C\CNc1ncnc2c1ncn2[C@@H]1O[C@@H](CO)[C@@H](O)[C@H]1O)CO
inactive: Potency [3] | Potency [2] > 46 µM | Potency [5] > 46 µM | Potency [6] | Potency [15] | Potency [16] | Potency [17] | Potency [8]

O=c1cc(-c2ccc(O)cc2O)oc2ccccc12
active: Potency [3] 1.26 µM | Potency [16] 5.01 µM | Potency [18] 3.16 µM
inactive: Potency [2] > 46 µM | Potency [5] > 46 µM | Potency [6] | Potency [15] | Potency [19] | Potency [17] | outcome [20]

CC(=O)O[C@@H]1CC[C@]2(C)[C@H]3CC[C@]4(C)[C@H](C[C@H]5CCCC[C@@]54C(C)=O)[C@@H]3CC(=O)[C@@]2(O)C1
inactive: Potency [2] > 46 µM | Potency [5] > 46 µM | Potency [6] | Potency [15] | Potency [17]
active: Potency [3] 20 µM

COc1ccc([C@@H]2CC(=O)c3c(O)cc(O[C@@H]4O[C@@H](CO[C@@H]5O[C@@H](C)[C@@H](O)[C@@H](O)[C@H]5O)[C@@H](O)[C@@H](O)[C@H]4O)cc3O2)cc1O
inactive: Potency [3] | Potency [2] > 46 µM | Potency [5] > 46 µM | Potency [6] | Potency [15] | Potency [16] | Potency [17] | Potency [8]

COc1cc(C(=O)O[C@@H]2CC(C)=CC[C@@]3(C)CC[C@](O)(C(C)C)[C@H]23)ccc1O
active: Potency [3] 15.8 µM | Potency [16] 15.8 µM
inactive: Potency [2] > 46 µM | Potency [5] > 46 µM | Potency [6] | Potency [15]

CC1(C)[C@@H](O)CC[C@@]2(C)[C@H]1CC[C@]1(C)[C@H]2C(=O)C=C2[C@@H]3C[C@@](C)(C(=O)O)CC[C@]3(C)CC[C@@]21C
inactive: Potency [3] | Potency [2] > 46 µM | Potency [5] > 46 µM | Potency [6] | Potency [15] | Potency [17] | Potency [8]

CCCc1c(OCCCOc2ccc(OCC(=O)O)cc2)ccc(CC=O)c1O
inactive: Potency [2] > 46 µM | Potency [5] > 46 µM | Potency [6] | Potency [15] | outcome [20]
active: Potency [3] 31.6 µM

COc1cc2ccc(=O)oc2c(O)c1OCC=C(C)C
inactive: Potency [2] > 46 µM | Potency [5] > 46 µM | Potency [6] | Potency [15] | Potency [19] | outcome [20]
active: Potency [3] 1.58 µM | Potency [8] 10 µM

C=C1CC[C@@H](O)C/C1=C/C=C1\CCC[C@]2(C)[C@@H]1CC[C@H]2[C@@H](C)CCCC(C)C
inactive: Potency [3] | Potency [2] > 46 µM | Potency [5] > 46 µM | Potency [6] | Potency [15] | Potency [16] | Potency [17] | Potency [8]

CCCCCCCCCCCCCCCCOC[C@@H](COCC(F)(F)F)OP(=O)(O)OCO
inactive: Potency [3] | Potency [2] > 46 µM | Potency [5] > 46 µM | Potency [6] | Potency [15] | Potency [17]

O=c1cc(-c2cccc(O)c2O)oc2ccccc12
active: Potency [3] 1 µM | Potency [6] 3.98 µM
inactive: Potency [2] > 46 µM | Potency [5] > 46 µM | outcome [20]

COc1ccc2c(=O)cc(-c3ccccc3)oc2c1O
inactive: Potency [2] > 46 µM | Potency [5] > 46 µM | Potency [6] | Potency [19] | Potency [17] | outcome [20]
active: Potency [3] 0.0158 µM | Potency [16] 15.8 µM | Potency [8] 5.01 µM
